Each structure is given as a SMILES string. The campaign covered roughly 16,000 compounds. About 4,000 (25%) were called active. Another 26% or so got no clear call; they are omitted. Calls follow the shape of the dose curve; as a rule, active = well fitted curve in the direction sought with a large enough effect; inconclusive = small, poorly fitted or top-dose-only effect, or effect the other way; inactive = no such curve, though single readings can be large or run the other way. A selection follows.
% is scaled to controls: 0 for no effect and ±100 for the full control effect.

Sequence of Cytochrome P450 2C9 (Homo sapiens) (P11712 whole entry, looked up): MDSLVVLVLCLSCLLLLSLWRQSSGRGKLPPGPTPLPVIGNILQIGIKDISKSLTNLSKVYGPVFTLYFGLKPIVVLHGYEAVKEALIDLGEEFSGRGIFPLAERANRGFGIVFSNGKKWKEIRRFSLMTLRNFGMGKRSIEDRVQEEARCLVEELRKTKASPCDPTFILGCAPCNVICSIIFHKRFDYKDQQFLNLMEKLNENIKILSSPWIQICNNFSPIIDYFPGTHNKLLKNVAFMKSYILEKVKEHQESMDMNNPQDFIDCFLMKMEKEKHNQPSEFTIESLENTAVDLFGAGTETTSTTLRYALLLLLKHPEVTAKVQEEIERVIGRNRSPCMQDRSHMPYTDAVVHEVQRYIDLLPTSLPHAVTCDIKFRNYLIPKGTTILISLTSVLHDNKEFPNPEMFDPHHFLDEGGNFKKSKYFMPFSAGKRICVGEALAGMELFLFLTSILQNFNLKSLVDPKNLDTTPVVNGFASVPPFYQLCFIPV

The assay addresses Cytochrome P450 2C9 (Homo sapiens) (UniProt P11712). Nature of the assay: Cytochrome panel assay with activity outcomes. The conditions noted are these: recombinant CYP, pro-luciferin dealkylation, luminescence, p450-cyp2c9; series mostly up to 57.1 µM.
In the case of `CC(C)[C@H](CO)Nc1nc(Nc2ccc(C(=O)O)c(Cl)c2)c2ncn(C(C)C)c2n1`, the AC50 entry is “inactive”.

In the case of `CCOC(=O)Cn1nc(C)n(-c2ccc(C)cc2)c1=O`, the AC50 result is “inactive”. `Cc1ccc(Nc2nc(Cl)nc(N(C)C#N)n2)cc1`: the AC50 was 15.8 µM (active). The same measure, in the same setting: in the case of `COCC(=O)N1CCC2(CC1)CN(C(c1ccccc1)c1ccccc1)C2` it was “inactive”; in that of `O=C1NCC2(CCN(CCc3ccccc3)CC2)O1`, “inactive”. `Cc1nc2cnc(N(C)C)nc2n(-c2ccccc2)c1=O`: the AC50 result is “inactive”. In the case of `Cc1ccc(-n2c3c(c(=O)[nH]c2=O)C(NS(=O)(=O)c2ccc(C)cc2)(C(F)(F)F)C(=O)N3)cc1` (centres undefined), the AC50 result was “inactive”. `COc1ccccc1CN1CC[C@@]2(CCCN(S(C)(=O)=O)C2)C1`: the AC50 entry is “inactive”. As to `COc1ccc(CC(=O)Nc2cccc(/C(C)=N/NC(=O)c3cccc([N+](=O)[O-])c3)c2)cc1`, the AC50 was 1.58 µM (active). In the case of `COc1ccc(NC(=O)N2CC[C@@]3(CCCN(C(C)=O)C3)C2)cc1`, the AC50 result is “inactive”. The same measure, in the same setting: in the case of `O=C(/C=C/c1ccc(Cl)cc1)Nc1ccc(N2CCCCC2)cc1` it was “inactive”; in that of `CCCCC(=O)OCc1cn(-c2ccc(Cl)cc2)nn1`, 17.8 µM (active). Regarding `CC1=CC(C)(C)Nc2ccc(CSc3ccccc3)cc21`, the AC50 was 0.2 µM (active). In the case of `COc1ccc(Oc2ncc3ncc(=O)n(Cc4cccs4)c3n2)cc1`, the AC50 is 15.8 µM (active). Consider `CC1CCCC(n2c(=S)[nH]c3ccccc3c2=O)C1C` (centres undefined), for which the AC50 is 3.55 µM (active).

As to `O=c1[nH]c(=O)n([C@@H]2C[C@H](O)[C@H](CO)O2)cc1I`, the AC50 entry was “inactive”.

As to `CCn1cc(C(=O)O)c(=O)c2cc3c(cc21)OCO3`, the AC50 entry was “inactive”. Consider `CO/N=C(/CNC(=O)c1cccc(Cl)c1)c1ccc(Cl)cc1`, for which the AC50 was 3.55 µM (active). In the case of `CS(=O)(=O)c1ccc([C@H](O)[C@H](CO)NC(=O)C(Cl)Cl)cc1`, the AC50 entry was “inactive”. For `CCCSc1nnc2n(N)c(=O)c3ccccc3n12`, the AC50 entry was “inactive”. The same measure, in the same setting: the value for `Cc1cccc(-c2n[nH]c([N+](=O)[O-])n2)c1` was 20 µM (active); that for `O=C(NCCc1ccccc1)C(=O)NCC1(c2ccccc2)CCCC1` was “inactive”. On the same count and under the same terms, in the case of `CC1=NS(=O)(=O)c2cc(Cl)ccc2N1` it was “inactive”; in that of `N[C@@H](C(=O)O)c1ccc(C(=O)O)c(O)c1`, “inactive”. As for `COCC(=O)N1CCC[C@@]2(CCN(c3ncccn3)C2)C1`, the AC50 entry was “inactive”. Take `Cc1ccc(N=C/C(C(=O)C(F)(F)F)=C(\O)c2cccs2)cc1`: the AC50 was 3.55 µM (active). Take `Oc1c(C(O)(c2ccccc2)c2ccc3ccccc3c2O)ccc2ccccc12`: the AC50 is 0.794 µM (active). As to `CCOC(=O)CC(NC(=O)c1cccs1)c1ccc(OCC)cc1` (centres undefined), the AC50 is 3.55 µM (active). `CC(C)=NOC[C@@H](O)COCc1ccco1`: the activity, negative = inhibition is 0.0785% [at 11.4 µM] (inactive).

For the origin of these results see PubChem BioAssay AID1851 (National Center for Advancing Translational Sciences (NCATS), 2009).
